Laboratory results taken from ChEMBL document CHEMBL2218924, “A broad activity screen in support of a chemogenomic map for kinase signalling research and drug discovery” (Biochem J, 2013).

biological target: Mitogen-activated protein kinase 1 (Homo sapiens) (UniProt P28482); details: at 1 µM
Sequence (P28482 whole entry): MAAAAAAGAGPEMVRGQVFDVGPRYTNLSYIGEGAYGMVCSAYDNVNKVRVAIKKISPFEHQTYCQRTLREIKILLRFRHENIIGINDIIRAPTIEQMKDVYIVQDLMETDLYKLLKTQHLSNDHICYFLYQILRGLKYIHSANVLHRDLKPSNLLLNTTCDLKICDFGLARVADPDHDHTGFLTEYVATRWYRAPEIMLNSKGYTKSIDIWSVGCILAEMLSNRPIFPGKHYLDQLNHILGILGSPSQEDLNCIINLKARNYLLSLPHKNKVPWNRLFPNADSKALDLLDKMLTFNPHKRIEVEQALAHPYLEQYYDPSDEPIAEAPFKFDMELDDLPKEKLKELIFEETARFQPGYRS

SMILES	residual activity [%]
NC(=O)c1ccc2[nH]c(-c3ccc(Oc4ccc(Cl)cc4)cc3)nc2c1	102
Cc1nc(-c2ccccc2)c(-c2ccncc2)o1	118
CCOc1cc2ncnc(Nc3cccc(Br)c3)c2cc1OCC	106
CC(C)n1cnc2/c(=N/c3cccc(Cl)c3)nc(NCCO)[nH]c21	117
Nc1nc(Nc2ccc(S(N)(=O)=O)cc2)nn1C(=S)Nc1c(F)cccc1F	49
Cc1ccc(S(=O)(=O)/C=C/C#N)cc1	113
Ic1cccc(CSc2nnc(-c3ccncc3)o2)c1	111
O=C1NC(=O)c2c1c1c3ccccc3[nH]c1c1[nH]c3cc(Br)ccc3c21	111
O=C1NC(=O)/C(=C\c2ccc3nccnc3c2)S1	98
CCN(CC)CCCCN1c2ccccc2Oc2ccc(Cl)cc21	116
COc1cccc(-c2cc(=O)c3ccccc3o2)c1N	114
O=C1c2ccccc2-[n+]2ccc3c([nH]c4ccccc43)c21	107
Oc1ccc(-c2nc(-c3ccc(F)cc3)c(-c3ccncc3)[nH]2)cc1	113
Cc1nc2cc3nc(-c4cccs4)cnc3cc2n1C	100
COc1ccc(C(=O)Nc2sc3c(c2C(N)=O)CCCC3)cc1OC	111
Cn1cc(/C=C2\C(=O)Nc3ccc(S(N)(=O)=O)cc32)c2ccccc21	106
Nc1ccc2ncnc(NCCc3ccc(Oc4ccccc4)cc3)c2c1	104
CO[C@H]1C[C@@H]2CC[C@@H](C)[C@@](O)(O2)C(=O)C(=O)N2CCCC[C@H]2C(=O)O[C@H]([C@H](C)C[C@@H]2CC[C@@H](O)[C@H](OC)C2)CC(=O)[C@H](C)/C=C(\C)[C@@H](O)[C@@H](OC)C(=O)[C@H](C)C[C@H](C)/C=C/C=C/C=C/1C	102
